Measured values as given in PubChem BioAssay.

Experiment: probe aShh binding to arrayed compounds – biochemical, biotinylated probe, 635/667 nm fluorescence, primary screen (AID 1114);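 further: probe is biotin-labelled aShh protein from a stem cell growth factor screen; measures binding of labelled protein to compounds printed on the slide; score merges feature fluorescence at 667 nm with signal-to-noise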
Conditions: small-molecule microarray, higher = more signal

SMILES	composite z-score
Cc1ccc(S[C@]2(C(=O)NCC(F)(F)F)CC(=O)N(Cc3cc(C(F)(F)F)cc(C(F)(F)F)c3)[C@@H]2c2ccc(CO)cc2)cc1	-0.356
COCCOC(=O)N1C(=O)[C@@]2(c3ccccc31)[C@H](c1ccc(O)cc1)N1[C@H](c3ccccc3)[C@H](c3ccccc3)OC(=O)[C@H]1[C@@H]2C(=O)N1CCN(c2ncccn2)CC1	0.0469
CCCCC(CC)C(O)C1C=CC2C(=O)N(c3ccccc3)C(=O)C2N1Nc1ccccc1F (stereo not given)	0.341
COC(=O)C/C=C/C[C@]1(O)C(=O)N(C)c2ccccc21	-0.243
COCCOC(=O)N1C(=O)[C@@]2(c3cc(C#CCCO)ccc31)[C@H](c1ccc(OCCO)cc1)N1[C@H](c3ccccc3)[C@H](c3ccccc3)OC(=O)[C@H]1[C@@H]2C(=O)Nc1nc2ccccc2s1	0.626
CC(C)c1ccc(NN2C(C(O)c3ccc(F)cc3)C=CC3C(=O)N(c4ccccc4)C(=O)C32)cc1 (stereo not given)	0.246
O=C1[C@H]2C=C(I)[C@H](C[C@@H]2OCCOCCO)[C@@]12CO2	-0.243
COC(=O)[C@@]1(Cc2ccc(F)cc2)[C@H]2c3cc(C(=O)N4CCCC4)n(CCc4c[nH]c5ccccc45)c3C[C@H]2CN1C(=O)c1ccccc1	0.582
O=C1OCCC/C=C\[C@H]2OC34C=CCN(c5ccc6ccccc6c5)C(=O)[C@H]3N(CCO)C(=O)[C@@H]4C12 (stereo not given in full)	-0.0533
Cc1ccc(S[C@]2(C(=O)O)CC(=O)N(C3CCCCC3)[C@@H]2c2ccc(CO)cc2I)cc1	0.351
CCCCC(CC)C(O)C1C=CC2C(=O)N(C)C(=O)C2N1Nc1ccccc1 (stereo not given)	0.0181
N#Cc1ccc(NN2C(C(O)c3ccc(Br)cc3)C=CC3C(=O)N(c4ccccc4)C(=O)C32)cc1 (stereo not given)	0.162
Oc1ccc2cc[n+](Cc3cc4c(cc3Br)OCO4)cc2c1	-0.0769
Cc1cc(C)c(C(O)C2C=CC3C(=O)N(c4ccccc4)C(=O)C3N2Nc2ccccc2F)c(C)c1 (stereo not given)	0.282
COCCOC(=O)N1C(=O)[C@@]2(c3cc(C#CC4=CCCCC4)ccc31)[C@H](C(=O)Nc1nc3ccccc3s1)[C@H]1C(=O)O[C@H](c3ccccc3)[C@H](c3ccccc3)N1[C@@H]2c1ccc(O)cc1	-0.51
COc1ccc([Si](C)(C)[C@H]2[C@H](CC(=O)N(CCO)Cc3ccccc3)O[C@@]3(C(=O)N(C)c4c(Br)cc(C)cc43)[C@@H]2C)cc1	-0.154
O=C(c1ccccc1)N1C(=O)[C@]2(Cc3ccccc31)N=C(c1ccc(OCCCO)cc1)O[C@@H]2c1ccccc1	0.108
COc1ccc(CCNC(=O)[C@@]2(c3ccc([N+](=O)[O-])cc3)CC(=O)N(C3CCCCC3)[C@@H]2c2ccc(CO)cc2)cc1	-0.0886

SMILES	composite z-score
O=C(NCCN1CCOCC1)[C@@H]1c2ccccc2C(=O)N(Cc2ccccc2Cl)[C@H]1c1ccc(CO)cc1	-0.471
CS(=O)(=O)CCOC(=O)C1=CC(c2ccc(CO)cc2)=CC(C2CC2)N(Cc2sc3ccccc3c2Cl)C=C1C(=O)OCCS(C)(=O)=O (stereo not given)	0.199
CC1=C2[C@@H](CCc3ccccc3)OB(O)C[C@@H]2[C@@H]2C(=O)N(C)C(=O)[C@@H]2C1	0.0469
CN1C2C=C(CCCO)C(C3C(=O)N(C(N)=O)C(=O)C32)C1C1CC1 (stereo not given)	0.0062
NCCCCCCNC(=O)[C@@H]1C[C@@H]2C(=O)N[C@@H](CCCCN)C(=O)N2[C@@H]1c1ccc(O)cc1	0.12
CC1CC/C=C\[C@H]2OC34C=CCN(C(C)(C)C)C(=O)[C@H]3N(CCCCCO)C(=O)[C@@H]4C2C(=O)O1 (stereo not given in full)	-0.283
Cc1ccc(F)cc1S(=O)(=O)N[C@@H]1CCN(Cc2ccc(Br)cc2)C1	-0.214
COC(=O)[C@@]1(Cc2ccc(OC)cc2)[C@H]2c3cc(C(=O)N4CCCC4)n(CCO)c3C[C@H]2CN1C(=O)c1ccccc1	0.305
CCOC(=O)C[C@H]1[C@H](OC(=O)c2ccccc2-c2ccccc2)[C@@H](NC(=O)c2ccc3ccccc3c2)c2cc(OCCCO)ccc2N1C(=O)c1ccccc1	-0.291
CCCC1(C(=O)OC)C=C2C(=C(C)C(=O)C2C)CN1 (stereo not given)	0.0141
O=C1C2C=CC(C(O)C3CC=CCC3)N(Nc3ccccc3)C2C(=O)N1c1ccccc1 (stereo not given)	0.128
CC(C)N1C(=O)C[C@@](C(=O)NC2CC2)(c2ccc([N+](=O)[O-])cc2)[C@H]1c1ccc(CO)cc1	-0.0709
C=C(C(=O)CC[C@H](OC(=O)c1ccccc1-c1ccccc1C(=O)O)c1cccc(OCCO)c1)C(C)C	-0.0605
COC(=O)c1c(CC[C@@H](CO)NC(=O)N[C@@H](C)Cn2cc(-c3ccccn3)nn2)oc(C(C)=O)c1C(=O)OC	0.123
COCC(=C=CC[C@H](O)c1ccc(CO)o1)CCO	-0.0119
COCC(=C=CC[C@H](O)c1ccc(OCCO)cc1)CCO	-0.138
COc1cc(NN2C(C(O)c3ccco3)C=CC3C(=O)N(C)C(=O)C32)cc(OC)c1OC (stereo not given)	0.394
